Reference: PubChem BioAssay (Tox21)
Where “and” joins values, the source holds several entries; their conditions need not be identical. Identical values can stand only once. Some structures have more than one record in an assay (separate samples or runs), and their calls can disagree. Calls of active or inactive are those of the source. Entries that show only a call come without a potency. Unless noted, calls follow the shape of the dose curve; as a rule, active = well fitted curve in the direction sought with a large enough effect in the repeat runs; inconclusive = weak or mixed curves; inactive = no such curve, though single readings can be large; an effect the other way counts as inactive or inconclusive.

What was measured:
[1] = qHTS assay to identify small molecule antagonists of the glucocorticoid receptor (GR) signaling pathway - cell viability counter screen (AID 720693); also: nearly all actives have a fitted effect of over 55% in size; also: potency is read from the fitted curve at half-maximal effect
[2] = qHTS assay for identifying genotoxic compounds that show differential cytotoxicity against isogenic chicken DT40 cell lines with known DNA damage response pathways - wild type cell line (AID 743012); also: nearly all actives have a fitted effect of over 60% in size; also: potency is read from the fitted curve at half-maximal effect
Method in brief: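 CellTiter-Glo luminescence readout of viability in wild type DT40 cells after 40 h compound exposure at 37 C/5% CO2; 300 cells/well; reagent incubated 30 min at room temperature before reading.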

[3] = qHTS assay for identifying genotoxic compounds that show differential cytotoxicity against isogenic chicken DT40 cell lines with known DNA damage response pathways - Rev3 mutant cell line (AID 743014); also: nearly all actives have a fitted effect of over 55% in size; also: potency is read from the fitted curve at half-maximal effect
[4] = qHTS assay for identifying genotoxic compounds that show differential cytotoxicity against isogenic chicken DT40 cell lines with known DNA damage response pathways - Rad54/Ku70 mutant cell line (AID 743015); also: nearly all actives have a fitted effect of over 60% in size; also: potency is read from the fitted curve at half-maximal effect
[5] = qHTS assay to identify small molecule antagonists of the androgen receptor (AR) signaling pathway - cell viability counter screen (AID 743033; also: nearly all actives have a fitted effect of over 45% in size; also: potency is read from the fitted curve at half-maximal effect)
[6] = qHTS assay to identify small molecule antagonists of the androgen receptor (AR) signaling pathway using the MDA cell line - cell viability counter screen (AID 743041; also: nearly all actives have a fitted effect of over 45% in size; also: potency is read from the fitted curve at half-maximal effect)
Method in brief: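 In this qHTS counter assay, fluorescence intensity after CellTiter-Fluor addition indicated viability of MDA-kb2 AR-luc cells given compounds and R1881 for 16 h at 37C.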

[7] = qHTS assay to identify small molecule antagonists of the thyroid receptor (TR) signaling pathway - cell viability counter screen (AID 743064); also: nearly all actives have a fitted effect of over 50% in size; also: potency is read from the fitted curve at half-maximal effect
Method in brief: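 Fluorescence from CellTiter-Fluor, added after 23.5 h exposure at 37 °C, reported viability of GH3.TRE-Luc cells co-treated with compound and 1 nM T3. Measured in the same wells as the luciferase TR readout.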

[8] = system: thyroid hormone receptor (rat, GH3 cells); assay: qHTS assay to identify small molecule agonists of the thyroid receptor (TR) signaling pathway (AID 743066; calls by dose curve)
[9] = qHTS assay to identify small molecule antagonists of the estrogen receptor alpha (ER-alpha) signaling pathway - cell viability counter screen (AID 743074; calls by dose curve;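 also: HEK293 cells carrying ER-alpha-UAS-bla reporter stimulated with 17beta-estradiol; nearly all actives have a fitted effect of over 45% in size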; also: potency is read from the fitted curve at half-maximal effect)
[10] = qHTS assay to identify small molecule antagonists of the estrogen receptor alpha (ER-alpha) signaling pathway using the BG1 cell line - cell viability counter screen (AID 743081);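 also: compound given together with 17beta-estradiol as the ER stimulus; nearly all actives have a fitted effect of over 45% in size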; also: potency is read from the fitted curve at half-maximal effect
[11] = qHTS assay to identify aromatase inhibitors - cell viability counter screen (AID 743084);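 also: cells stimulated with testosterone during compound exposure; nearly all actives have a fitted effect of over 55% in size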; also: potency is read from the fitted curve at half-maximal effect
[12] = qHTS assay to identify small molecule antagonists of the estrogen receptor alpha (ER-alpha) signaling pathway using the BG1 cell line (AID 743080; calls by dose curve;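 also: BG1 cells stimulated with 17beta-estradiol alongside compound; nearly all actives have a fitted effect of over 25% in size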; also: potency is read from the fitted curve at half-maximal effect)
Method in brief: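 Luciferase inhibition measured with ONE-Glo after 30 min at RT in BG1Luc4E2 cells given test compounds and 17beta-estradiol for 21.5 h at 37 C; CellTiter-Fluor viability read in the same wells beforehand.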

[13] = target: Aromatase (Homo sapiens) (UniProt P11511); assay: qHTS assay to identify aromatase inhibitors (AID 743083); also: nearly all actives have a fitted effect of over 55% in size; also: potency is read from the fitted curve at half-maximal effect
Aromatase (Homo sapiens), sequence (P11511 whole entry, looked up): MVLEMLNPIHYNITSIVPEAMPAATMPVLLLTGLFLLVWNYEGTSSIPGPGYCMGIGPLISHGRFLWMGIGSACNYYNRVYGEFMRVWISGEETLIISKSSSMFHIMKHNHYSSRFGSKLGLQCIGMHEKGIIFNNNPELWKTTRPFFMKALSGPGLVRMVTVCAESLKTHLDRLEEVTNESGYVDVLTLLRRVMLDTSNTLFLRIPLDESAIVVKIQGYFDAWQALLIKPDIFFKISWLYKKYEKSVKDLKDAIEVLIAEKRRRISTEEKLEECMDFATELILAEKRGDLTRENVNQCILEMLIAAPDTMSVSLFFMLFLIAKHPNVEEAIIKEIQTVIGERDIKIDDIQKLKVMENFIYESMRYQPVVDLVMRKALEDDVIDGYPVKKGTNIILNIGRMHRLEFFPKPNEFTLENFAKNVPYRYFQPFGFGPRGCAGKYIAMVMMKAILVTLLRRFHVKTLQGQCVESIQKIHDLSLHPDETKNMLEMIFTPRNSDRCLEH

[14] = target: Androgen receptor (Homo sapiens) (UniProt P10275); assay: qHTS assay to identify small molecule agonists of the androgen receptor (AR) signaling pathway using the MDA cell line (AID 743040; also: nearly all actives have a fitted effect of over 20% in size)
Androgen receptor (Homo sapiens), sequence (P10275 whole entry, looked up): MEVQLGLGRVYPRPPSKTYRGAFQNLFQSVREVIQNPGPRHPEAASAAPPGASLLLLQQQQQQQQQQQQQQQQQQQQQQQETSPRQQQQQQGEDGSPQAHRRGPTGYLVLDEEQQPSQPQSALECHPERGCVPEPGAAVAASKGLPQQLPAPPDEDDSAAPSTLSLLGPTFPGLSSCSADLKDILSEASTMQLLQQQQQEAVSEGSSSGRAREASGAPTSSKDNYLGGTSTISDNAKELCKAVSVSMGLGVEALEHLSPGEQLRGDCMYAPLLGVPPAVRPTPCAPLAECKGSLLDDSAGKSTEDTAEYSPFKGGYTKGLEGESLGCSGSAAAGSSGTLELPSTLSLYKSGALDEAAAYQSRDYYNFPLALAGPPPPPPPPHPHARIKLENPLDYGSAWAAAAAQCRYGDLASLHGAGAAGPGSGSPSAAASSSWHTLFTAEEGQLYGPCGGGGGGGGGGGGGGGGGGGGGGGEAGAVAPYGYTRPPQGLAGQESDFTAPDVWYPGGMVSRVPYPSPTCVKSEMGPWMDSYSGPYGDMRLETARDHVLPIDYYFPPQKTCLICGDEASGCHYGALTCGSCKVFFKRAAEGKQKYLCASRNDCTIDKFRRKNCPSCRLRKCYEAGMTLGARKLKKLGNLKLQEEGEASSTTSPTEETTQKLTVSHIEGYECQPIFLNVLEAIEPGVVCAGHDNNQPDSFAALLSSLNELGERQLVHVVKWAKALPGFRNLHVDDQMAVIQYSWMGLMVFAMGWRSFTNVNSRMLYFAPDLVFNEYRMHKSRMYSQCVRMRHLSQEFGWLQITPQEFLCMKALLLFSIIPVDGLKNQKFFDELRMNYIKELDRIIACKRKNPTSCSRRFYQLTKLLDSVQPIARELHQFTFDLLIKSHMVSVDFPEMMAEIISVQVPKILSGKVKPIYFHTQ
Method in brief: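 Cell-based luciferase reporter: MDA-kb2, MMTV promoter (AR + GR response elements). 16 h compound exposure at 37C; ONE-Glo, 30 min RT, luminescence.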

[15] = target: Androgen receptor (Homo sapiens) (UniProt P10275); assay: qHTS assay to identify small molecule antagonists of the androgen receptor (AR) signaling pathway using the MDA cell line (AID 743042; also: nearly all actives have a fitted effect of over 55% in size; also: potency is read from the fitted curve at half-maximal effect)
Method in brief: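 MDA-kb2 cells (human breast carcinoma, stably carrying an MMTV-luciferase reporter responsive to AR and GR) were plated at 3,000 cells/well and preincubated 5 hr at 37C, then given compound plus R1881 agonist for 16 h. ONE-Glo luminescence was read.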

[16] = qHTS assay to identify small molecule antagonists of the thyroid receptor (TR) signaling pathway (AID 743065); also: nearly all actives have a fitted effect of over 55% in size; also: potency is read from the fitted curve at half-maximal effect
Method in brief: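 GH3.TRE-Luc rat pituitary cells carrying two TR response elements driving luciferase were plated for 4 h, given compound plus 1 nM T3 (final), and incubated 23.5 h at 37 C. ONE-Glo luminescence measured reporter inhibition; CellTiter-Fluor fluorescence tracked cytotoxicity.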

[17] = target: Estrogen receptor (Homo sapiens) (UniProt P03372); assay: qHTS assay to identify small molecule antagonists of the estrogen receptor alpha (ER-alpha) signaling pathway (AID 743069; active = well fitted curve in the direction sought with a large enough effect in the signal ratio in the repeat runs, not every such curve was filed as active; inconclusive = weak or mixed curves, or effect the other way; inactive = no such curve, though single readings can be large or run the other way; the % refers to the signal ratio; also: potency is read from the fitted curve at half-maximal effect)
Estrogen receptor (Homo sapiens), sequence (P03372 whole entry, looked up): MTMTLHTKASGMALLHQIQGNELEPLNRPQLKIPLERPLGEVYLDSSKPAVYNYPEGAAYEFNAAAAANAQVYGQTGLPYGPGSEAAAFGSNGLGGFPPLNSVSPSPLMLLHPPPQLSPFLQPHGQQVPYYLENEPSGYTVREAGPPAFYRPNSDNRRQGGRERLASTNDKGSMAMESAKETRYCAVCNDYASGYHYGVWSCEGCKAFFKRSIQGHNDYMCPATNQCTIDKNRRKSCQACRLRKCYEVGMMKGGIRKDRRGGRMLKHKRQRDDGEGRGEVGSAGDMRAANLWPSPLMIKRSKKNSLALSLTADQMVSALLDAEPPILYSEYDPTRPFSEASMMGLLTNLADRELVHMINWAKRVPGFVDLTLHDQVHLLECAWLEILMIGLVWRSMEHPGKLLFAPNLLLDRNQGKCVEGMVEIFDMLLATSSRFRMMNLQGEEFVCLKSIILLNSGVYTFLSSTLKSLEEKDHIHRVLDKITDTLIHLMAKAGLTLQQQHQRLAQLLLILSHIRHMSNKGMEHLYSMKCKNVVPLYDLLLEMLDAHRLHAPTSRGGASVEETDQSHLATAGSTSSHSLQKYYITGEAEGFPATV
Method in brief: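 A 17beta-estradiol challenge was applied right after compound transfer to ER-alpha-UAS-bla HEK293 cells previously kept in charcoal-stripped serum. Plates stood 18 hr at 37C and 5% CO2; fluorescence was read following 2 hr FRET substrate loading at room temperature.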

[18] = target: Estrogen receptor (Homo sapiens) (UniProt P03372); assay: qHTS assay to identify small molecule agonists of the estrogen receptor alpha (ER-alpha) signaling pathway (AID 743075; calls by dose curve;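 also: HEK293 GripTite cells with ER-alpha and UAS-driven beta-lactamase reporter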; also: potency is read from the fitted curve at half-maximal effect)
[19] = target: Androgen receptor (Homo sapiens) (UniProt P10275); assay: qHTS assay to identify small molecule agonists of the androgen receptor (AR) signaling pathway (AID 743036; active = well fitted activation curve with a large enough effect in the signal ratio in the repeat runs, with a control signal flat, not every such curve was filed as active; inconclusive = weak or mixed curves, or effect the other way; inactive = no such curve, though single readings can be large or run the other way; the % refers to the signal ratio)
Method in brief: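 Fluorescence from a beta-lactamase FRET substrate served as read-out in AR-UAS-bla GripTite HEK293 cells. Cells were treated with DMSO-dissolved compounds for 16 h at 37C, then with LiveBLAzer B/G substrate for 2 h at room temperature.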

[20] = target: Estrogen receptor (Homo sapiens) (UniProt P03372); assay: qHTS assay to identify small molecule agonists of the estrogen receptor alpha (ER-alpha) signaling pathway using the BG1 cell line (AID 743079); also: nearly all actives have a fitted effect of over 20% in size; also: potency is read from the fitted curve at half-maximal effect

Structure (SMILES)	Potency [1]	Potency [2]	Potency [3]	Potency [4]	Potency [5]	Potency [6]	Potency [7]	outcome [8]	Potency [9]	Potency [10]	Potency [11]	Potency [12]	Potency [13]	Potency [14]	Potency [15]	Potency [16]	Potency [17]	Potency [18]	Potency [19]	Potency [20]
CCOP(=S)(OCC)OC(Cl)C(Cl)(Cl)Cl (stereo not drawn)	inactive	inactive	inactive	inactive	inactive	inactive	inactive	inactive	inactive	inactive	inactive									
Clc1ccc(CO/N=C(\Cn2ccnc2)c2ccc(Cl)cc2Cl)c(Cl)c1	inactive	13.3 µM (active)	26.6 µM (active)	21.1 µM (active)	inactive	inactive				inactive	inactive	11.9 µM (active)	2.66 µM (active)							
CCN	inactive	inactive	inactive	inactive	inactive	inactive	inactive	inactive	inactive	inactive	inactive	inactive	inactive							
N#CCCSCCC#N	inactive	inactive	inactive	inactive	inactive	inactive	inactive	inactive	inactive	inactive	inactive	inactive	inactive	inactive	inactive	inactive	inactive	inactive		
C[C@@H]1O[C@@H](O[C@@H]2C=C3CC[C@@H]4[C@H](CC[C@]5(C)[C@@H](c6ccc(=O)oc6)CC[C@]45O)[C@@]3(C)CC2)[C@H](O)[C@H](O)[C@H]1O	0.091 µM (active)	0.127 µM (active)	0.101 µM (active)	0.127 µM (active)	0.0057 µM (active)	inactive	inactive	inactive		inactive	inactive		inactive			inactive				
O=c1[nH]c2ccccc2n1C1CCN(CCCC(c2ccc(F)cc2)c2ccc(F)cc2)CC1	5.49 µM (active)	5.31 µM (active) and 6.11 µM (active)	10.6 µM (active) and 21.7 µM (active)	8.41 µM (active) and 9.69 µM (active)	inactive and 17.4 µM (active)	inactive			26.8 µM (active) and 54.9 µM (active)	54.5 µM (active)	54.5 µM (active)		inactive and 30.6 µM (active)					inactive		
CC(c1ccc(O)cc1)c1ccc(O)cc1	inactive	inactive	inactive	inactive	inactive		inactive	inactive	inactive	inactive		inactive	inactive			inactive				
CC(=O)O[C@H]1CC[C@@]2(C)C(=CC[C@@H]3[C@@H]2CC[C@]2(C)C(=O)CC[C@@H]32)C1	inactive	inactive	inactive	inactive	inactive	inactive	inactive	inactive	inactive	inactive	inactive	inactive	inactive	inactive	inactive	inactive		811 nM [inconclusive] (active) and 490 nM [inconclusive] (active)	inactive	320 nM (active) and 86.3 nM (active)
CCOCn1c(-c2ccc(Cl)cc2)c(C#N)c(Br)c1C(F)(F)F	3.47 µM (active)	1.93 µM (active)	2.17 µM (active)	1.54 µM (active)	0.871 µM (active)	3.86 µM (active)	6.11 µM (active)						9.69 µM (active)			1.37 µM (active)				
CCCCCCCCCCCCCCCC[n+]1ccccc1	25.7 µM (active) and 30.9 µM (active) and 34.2 µM (active)	427 nM (active) [middle of 4 runs]	380 nM (active) [middle of 4 runs]	386 nM (active) [middle of 4 runs]	19.2 µM (active) [middle of 4 runs]	27.3 µM (active) [middle of 4 runs]	16.8 µM (active) [middle of 4 runs]		22.9 µM (active) and 24.5 µM (active) and 43 µM (active)		32 µM (active) and 54.5 µM (active) and 60.3 µM (active)	21.1 µM (active) and 18 µM (active) and 15.4 µM (active)	7.7 µM (active) [middle of 4 runs]					inactive		
CCCCCCCCCC[N+](C)(C)CCCCCCCCCC	24.5 µM (active)	668 nM (active) and 433 nM (active)	841 nM (active) and 433 nM (active)	1.06 µM (active) and 344 nM (active)	16.9 µM (active) and 19.5 µM (active)	24.8 µM (active) and 30.6 µM (active)	5.96 µM (active) and 12.2 µM (active)		10.7 µM (active) and 38.9 µM (active)	inactive	21.1 µM (active) and 61.1 µM (active)	33.5 µM (active)	13.3 µM (active) and 24.3 µM (active)			5.96 µM (active) and 9.69 µM (active)		inactive		
O=C(O)c1cc[c]([Hg][Cl])cc1	inactive	inactive	1.93 µM (active)	1.54 µM (active)	54.9 µM (active)	inactive	17.2 µM (active)	inactive	inactive	inactive	61.1 µM (active)		61.1 µM (active)			6.86 µM (active)	inactive	49 µM [activator] (active)		
CC(=O)C(Cl)(Cl)Cl	inactive	13.2 µM (active)	16.6 µM (active)	16.6 µM (active)	10.6 µM (active)		5.9 µM (active)	inactive	inactive	23.5 µM (active)	18.7 µM (active)		13.2 µM (active)	inactive	13.2 µM (active)	2.35 µM (active)	1.88 µM [inconclusive] (active)			
C[C@@H]1O[C@@H](O[C@H]2C[C@@H](O)[C@]3(CO)[C@H]4[C@H](O)C[C@]5(C)[C@@H](C6=CC(=O)OC6)CC[C@]5(O)[C@@H]4CC[C@]3(O)C2)[C@H](O)[C@H](O)[C@H]1O	379 nM (active) and 213 nM (active) and 58.5 nM (active)	2.11 µM (active) and 1.88 µM (active) and 1.3 µM (active)	2.11 µM (active) and 1.88 µM (active) and 517 nM (active)	1.88 µM (active) and 580 nM (active)	67.4 nM (active) and 53.5 nM (active) and 11.7 nM (active)		inactive	inactive	0.0425 µM (active)	inactive	inactive	531 nM (active) and 163 nM (active)		inactive	841 nM (active) and inactive	inactive		inactive		
O=[N+]([O-])c1cc([N+](=O)[O-])c2ccccc2c1	inactive	6.11 µM (active)	13.7 µM (active)	7.52 µM (active)	inactive	inactive		inactive						inactive		inactive				
N#CNC#N	inactive	inactive	inactive	61.8 µM (active)	inactive	inactive		inactive		inactive	inactive		inactive			inactive				
Clc1ccc(-c2ccc(Cl)c(Cl)c2Cl)c(Cl)c1Cl	inactive	inactive	inactive	inactive	inactive	inactive	inactive	inactive	inactive	inactive	inactive	inactive	inactive			inactive		inactive		inactive
CCCN(CCC)c1c([N+](=O)[O-])cc(S(N)(=O)=O)cc1[N+](=O)[O-]	58.6 µM (active)	2.06 µM (active)	16.9 µM (active)	22.1 µM (active)	20.8 µM (active)	51.8 µM (active)	48.7 µM (active)	inactive	26.2 µM (active)		32.7 µM (active)		33.1 µM (active)			30.6 µM (active)		inactive		
Cc1cc(C)c(C2=C(OC(=O)CC(C)(C)C)C3(CCCC3)OC2=O)c(C)c1	inactive	inactive	inactive	inactive	inactive	inactive	inactive	inactive	inactive	inactive	inactive	inactive	inactive			inactive	inactive	inactive		inactive
ClC(Cl)=C(Cl)Cl	inactive	inactive	inactive	inactive	inactive	inactive	inactive	inactive	inactive	inactive	inactive		inactive			inactive				
N#CSCSC#N	22.4 µM (active) and 21.7 µM (active)	5.57 µM (active) and 1.21 µM (active)	1.98 µM (active) and 1.91 µM (active)	3.51 µM (active) and 1.52 µM (active)	22.4 µM (active) and 24.3 µM (active)	62.5 µM (active) and 60.5 µM (active)	2.79 µM (active) and 4.28 µM (active)		inactive	inactive	12.5 µM (active) and 17.1 µM (active)		14 µM (active) and 17.1 µM (active)	inactive	55.7 µM (active) and 60.5 µM (active)	1.98 µM (active) and 2.15 µM (active)				
CCC[CH2][Sn]([CH2]CCC)([CH2]CCC)[O]C(=O)c1ccccc1	1.55 µM (active)	0.243 µM (active)	0.154 µM (active)	0.193 µM (active)	0.692 µM (active)	1.93 µM (active)	1.22 µM (active)		1.74 µM (active)	1.72 µM (active)	1.54 µM (active)	0.344 µM (active)	2.17 µM (active)				9.77 µM [cytotoxic] (active)			
CN(C)[C@@H]1C(=O)C(C(N)=O)=C(O)[C@@]2(O)C(=O)C3=C(O)c4c(O)ccc(Cl)c4[C@@](C)(O)[C@H]3C[C@@H]12	inactive	inactive	inactive and 55.6 µM (active)	inactive and 62.4 µM (active)	inactive	inactive	inactive	inactive	inactive	inactive	inactive		inactive			inactive				
CC(C)CC(C)Nc1ccc(Nc2ccccc2)cc1 (stereo not drawn)	48.2 µM (active)	26.8 µM (active)	16.9 µM (active)	15.1 µM (active)	21.5 µM (active)		42.5 µM (active)	inactive	48.2 µM (active)	53.5 µM (active)	47.7 µM (active)		53.5 µM (active)			30.1 µM (active)		inactive		
